Measured values from PubChem BioAssay (NCATS).
Results filed as inconclusive are left out. A call without a number means that no potency is given here. Unmarked numbers belong to inactive results. Activity calls are given as the source filed them. Unless noted, calls come from the whole dose curve; as a rule, active = well fitted inhibition curve with a large enough effect; inconclusive = small, poorly fitted or top-dose-only effect; inactive = flat fitted curve, though single readings scatter.

Key:
[1] = test system: CRL-7250; assay: qHTS assay to identify novel small-molecules to repurpose for Merkel cell carcinoma treatment (AID 1296009); details: MCC and control cell lines, CellTiter-Glo viability, 72 h; series mostly up to 92 µM; note: nearly all actives have a fitted effect of over 60% in size
Procedure, shortened: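 qHTS format: cells treated with library compounds in DMSO across 8 (NPC) or 11 (MIPE) concentrations. Readout after 72 hr at 37 degree celsius was CellTiter-Glo luminescence.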

[2] = qHTS for Inhibitors of the Functional Ribonucleoprotein Complex (vRNP) of Lassa (LASV) Arenavirus: LASV Primary Screen - GLuc reporter signal (AID 1347082; calls by dose curve; tested in HEK293 reporter line; note: nearly all actives have a fitted effect of over 60% in size)
[3] = qHTS for Inhibitors of the Functional Ribonucleoprotein Complex (vRNP) of Lassa (LASV) Arenavirus: Viability assay - alamar blue signal for LASV Primary Screen (AID 1347083; calls by dose curve; tested in HEK293 reporter line; note: nearly all actives have a fitted effect of over 80% in size)
[4] = qHTS for Inhibitors of the Functional Ribonucleoprotein Complex (vRNP) of Lymphocytic Choriomeningitis Arenaviruses (LCMV): Viability assay - alamar blue signal for LCMV Primary Screen (AID 1347085; calls by dose curve; tested in HEK293 reporter line; note: nearly all actives have a fitted effect of over 80% in size)
[5] = molecular target: Nucleoprotein (Lymphocytic choriomeningitis virus (strain Armstrong)) (UniProt P09992); assay: qHTS for Inhibitors of the Functional Ribonucleoprotein Complex (vRNP) of Lymphocytic Choriomeningitis Arenaviruses (LCMV): LCMV Primary Screen - GLuc reporter signal (AID 1347086; calls by dose curve; note: nearly all actives have a fitted effect of over 70% in size)
Sequence of Nucleoprotein (Lymphocytic choriomeningitis virus (strain Armstrong)) (P09992 whole entry, looked up): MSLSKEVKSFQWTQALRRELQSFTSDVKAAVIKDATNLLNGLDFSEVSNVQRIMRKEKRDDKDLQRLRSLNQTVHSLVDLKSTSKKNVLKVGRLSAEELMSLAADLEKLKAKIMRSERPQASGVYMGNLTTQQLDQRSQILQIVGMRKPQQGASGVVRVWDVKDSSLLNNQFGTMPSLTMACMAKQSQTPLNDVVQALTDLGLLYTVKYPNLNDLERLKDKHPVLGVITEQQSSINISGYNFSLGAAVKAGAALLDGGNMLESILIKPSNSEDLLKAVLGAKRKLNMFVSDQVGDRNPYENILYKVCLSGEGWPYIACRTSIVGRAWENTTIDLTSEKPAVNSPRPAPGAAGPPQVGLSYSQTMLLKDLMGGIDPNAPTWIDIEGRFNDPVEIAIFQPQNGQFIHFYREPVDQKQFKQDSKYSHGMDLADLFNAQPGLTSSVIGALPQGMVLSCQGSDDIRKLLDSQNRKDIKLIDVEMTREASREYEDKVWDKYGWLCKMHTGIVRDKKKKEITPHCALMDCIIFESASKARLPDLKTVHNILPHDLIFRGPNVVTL

C=CC1(C)CC(OC(=O)C(=C)C(O)COC(C)=O)C(C(=C)C(=O)OC)C(O)C1C(=C)CO (stereo not given)
Potency [1]: inactive

COc1cccc2c1CCC[C@H]2CN(C)CCc1ccc2ccoc2c1
Potency [1]: inactive

O=C(Cc1ccc(-c2ccccc2)cc1)NC1CCC1
Potency [1]: inactive

CC(=O)O[C@@H]1CC2C(/C=C(\C)C(=O)[C@@]3(O)C[C@@H](C)[C@H](OC(=O)c4ccccc4)C3/C=C/1C)C2(C)C (stereo not given in full)
Potency [1]: inactive

Cc1c(NC(=O)N2CCOCC2)ccc2c1c1ccccc1n2C(C)C
Potency [1]: inactive

CN1CCN(C2=Nc3ccccc3Nc3ccc(OS(=O)(=O)C(F)(F)F)cc32)CC1
Potency [1]: inactive

CC(C)=C1CC2C(CCC2(C)O)C(C)(O)CC1=O (stereo not given)
Potency [1]: inactive

C=C1CC/C=C(/CO)C(=O)C[C@@H]2[C@@H]1C[C@@]2(C)COC(C)=O
Potency [1]: inactive

CC1=CCC2C(C)(CO)CCCC2(CO)C1CO (stereo not given)
Potency [1]: inactive

C=C1CC[C@@]2(OC1)O[C@H]1CC3[C@@H]4CC=C5C[C@@H](O)C[C@@H](O[C@@H]6OC[C@H](O)[C@H](O)[C@H]6O[C@@H]6O[C@@H](C)[C@H](O)[C@@H](O)[C@H]6O)[C@]5(C)C4CC[C@]3(C)[C@H]1[C@@H]2C (stereo not given in full)
Potency [1]: inactive

C[C@@H]1O[C@@H](O[C@H]2[C@H](O)[C@@H](C(=O)O)O[C@@H](O[C@H]3CC[C@@]4(C)C(CC[C@]5(C)C4CC=C4C6CC(C)(C)CC[C@]6(C(=O)O)CC[C@]45C)C3(C)C)[C@@H]2O[C@@H]2O[C@H](CO)[C@@H](O)[C@H](O)[C@H]2O)[C@H](O)[C@H](O)[C@H]1O (stereo not given in full)
outcome [1]: inactive [at 9.27 µM]

CC1(CO)CC[C@]2(C(=O)O[C@@H]3O[C@H](CO)[C@@H](O)[C@H](O)[C@H]3O)CC[C@]3(C)C(=CCC4[C@@]5(C)C[C@H](O)[C@H](O[C@@H]6OC[C@@H](O)[C@H](O)[C@H]6O)[C@@](C)(CO)C5CC[C@]43C)C2C1 (stereo not given in full)
outcome [1]: inactive [at 9.27 µM]

CC(=O)NC(CCC(=O)O)C(=O)NCCc1ccc(O)cc1 (stereo not given)
Potency [1]: inactive

COc1c(O)cc2c(c1O)C(=O)O[C@H](C)[C@H]2O
Potency [1]: inactive

COc1cccc(-c2ccc([C@@H](Oc3cc(-c4ccc(C[C@H](N)C(=O)O)cc4)nc(N)n3)C(F)(F)F)cc2)c1
Potency [1]: inactive

COC(=O)c1[nH]c(=O)c2ccccc2c1-c1ccc[nH]1
Potency [1]: inactive

C[C@@H]1O[C@@H](OC2C(CO)OC(OCC3OC(OC(=O)[C@]45CCC(C)(C)CC4C4=CCC6[C@@]7(C)CC[C@@H](O)[C@](C)(C(=O)O)C7CC[C@@]6(C)[C@]4(C)CC5)C(O)C(O)C3O)C(O)C2O)[C@H](O)[C@H](O)[C@H]1O (stereo not given in full)
outcome [1]: inactive [at 9.27 µM]

COc1cc2ncnc(Nc3ccc(F)c(Cl)c3)c2cc1O
Potency [1]: inactive

CC(c1ncncc1F)C(O)(Cn1cncn1)c1ccc(F)cc1F (stereo not given)
Potency [1]: inactive

CC(C/C=C/C(C)(C)O)C1CCC(C)(O)C(O)C1 (stereo not given)
Potency [1]: inactive

COC1=CC(=O)O[C@@H](/C=C/c2ccccc2)[C@@H]1O
Potency [1]: inactive

OC[C@H]1O[C@@H](Oc2ccccc2)[C@H](O)[C@@H](O)[C@@H]1O
Potency [1]: inactive

C=C(C)[C@@H](C)[C@H]1O[C@]23C[C@]4(CO2)C(CCC2[C@@]5(C)CC[C@H](O[C@@H]6OC[C@H](O)[C@H](O[C@@H]7O[C@H](CO)[C@@H](O)[C@H](O)[C@H]7O)[C@H]6O[C@@H]6O[C@@H](CO)[C@H](O)[C@H]6O)C(C)(C)C5CC[C@]24C)C3[C@@](C)(O)[C@@H]1OC(C)=O (stereo not given in full)
outcome [1]: inactive [at 9.27 µM]

CC(C)(O)c1ccc2c(c1)ncn2-c1cccc(-c2ccccc2C#N)c1
Potency [1]: inactive

CC(F)(F)CN1CCOc2c(nn(-c3ccccc3Cl)c2-c2ccc(Cl)cc2)C1=O
Potency [1]: inactive

CC(=O)O[C@@H]1CC2C(C)(C)C(=O)C=C[C@]2(C)C2CC[C@@]3(C)[C@H](c4ccoc4)OC(=O)[C@H]4O[C@]43[C@@]21C (stereo not given in full)
Potency [1]: inactive

CC(=O)OC1CC(C)C2(CCC3(CC(=O)OC3O)O2)C2(C)CCCC(C)(C)C12 (stereo not given)
Potency [1]: inactive

CC1=C2C(=O)C=C(CO)C2C2OC(=O)C(CS(=O)(=O)O)C2C(OC(=O)Cc2ccc(O)cc2)C1 (stereo not given)
Potency [1]: inactive

Cn1c(=O)c2nc(/C=C/c3cccc(Cl)c3)n(C)c2n(C)c1=O
Potency [1]: inactive

CNC(C)C(=O)NC(C(=O)N1CCCC1C(=O)Nc1cccc2ncccc12)C(C)C (stereo not given)
Potency [1]: inactive

CCOc1ccc(C(Nc2ccccn2)c2ccc3ccc(C)nc3c2O)cc1C (stereo not given)
Potency [1]: inactive

C/C1=C\CC[C@H](C)CCO[C@@H]2O[C@H](CO[C@@H]3OC[C@](O)(COC1=O)[C@H]3O)[C@@H](O)[C@H](O)[C@H]2O
Potency [1]: inactive

COc1c(C(C)C)c(O)c(O)c2c1C(OC)[C@H]1OC(=O)[C@@]23CCCC(C)(C)[C@H]13 (stereo not given in full)
Potency [1]: inactive

C=CC(C)(CC/C=C(\C)CC/C=C(\C)CC(O)/C=C(\C)C(=O)O)O[C@@H]1O[C@H](CO)[C@@H](O)[C@H](O)[C@H]1O[C@@H]1O[C@H](CO)[C@@H](O)[C@H](O)[C@H]1O (stereo not given in full)
Potency [1]: inactive

C[C@@H]1C[C@H]2OC(=O)[C@@]3(C)CCC[C@](C)(C23)[C@@]1(O)CCC1=CC(=O)OC1O (stereo not given in full)
Potency [1]: inactive

COC(=O)C1=COC(O[C@@H]2O[C@H](CO)[C@@H](O)[C@H](O)[C@H]2O)[C@H]2[C@@H]1[C@H](OC(=O)CCc1ccc(O)cc1)C[C@]2(C)O (stereo not given in full)
Potency [1]: inactive

CC1=C(CC(=O)O)c2cc(F)ccc2C1=Cc1ccc(S(C)(=O)=O)cc1
Potency [1]: inactive

C[C@H]1/C=C/C=C/C=C/C=C/C=C/[C@@H](O)[C@H](C(=O)O)[C@H](O)C[C@H](O)CCC[C@H](O)C[C@H](O)C[C@H](O)[C@@H](C)C(=O)O[C@@H]1C
Potency [1]: inactive

COc1ccc(OC)c(C2C(C#N)=C(N)Oc3n[nH]c(-c4ccc5ccccc5c4)c32)c1 (stereo not given)
Potency [1]: inactive

COc1c2c(c(C)c3c1C(=O)OC3)OC1(C)CC(O)C34OC(OC)(CCC3(C)C1C2)OC4(C)CO (stereo not given)
Potency [1]: inactive

O=C1NC(Cc2ccccc2)C(=O)N2CCCC12 (stereo not given)
Potency [1]: inactive

CC1(C)CCCC2(C)C=C(C(=O)O)C(O)CC12 (stereo not given)
Potency [1]: inactive

O=C(c1ccc(C#Cc2cccc(F)c2)cn1)N1CC2CC2C1 (stereo not given)
Potency [1]: inactive

Clc1cccc(-n2nnnc2NCc2ccccc2Oc2ccccn2)c1Cl
Potency [2]: inactive
Potency [3]: inactive
Potency [4]: inactive
Potency [5]: inactive
Potency [1]: inactive

CN(C)CCOc1ccc(-c2nc(-c3ccc4c(c3)CCC4=NO)c(-c3ccncc3)[nH]2)cc1
Potency [2]: inactive
Potency [3]: inactive
Potency [4]: inactive
Potency [5]: inactive
Potency [1]: inactive

Cc1cc(-c2ncc(-c3cccnc3)cc2/C=C/c2ccccc2)cnc1-c1cccnc1
Potency [1]: inactive

COc1ccc(-c2coc3cc(O)ccc3c2=O)cc1
Potency [2]: inactive
Potency [3]: inactive
Potency [4]: inactive
Potency [5]: inactive
Potency [1]: inactive

O=C(C[C@@H]1CC=CCCC(=O)O[C@H](c2ccccc2)CNC1=O)NCc1ccc(Cl)cc1
Potency [2]: inactive
Potency [3]: inactive
Potency [4]: inactive
Potency [5]: inactive
Potency [1]: inactive

O=C(CS(=O)Cc1ccco1)NCC=CCOc1cc(CN2CCCCC2)ccn1 (stereo not given)
Potency [2]: inactive
Potency [3]: inactive
Potency [4]: inactive
Potency [5]: inactive
Potency [1]: inactive

C=CC(C)(O)CC/C=C(/C)C(=O)OC1C(OC2OCC(OC3OC(CO)C(O)C(O)C3O)C(OC3OCC(O)C(OC4OC(C)C(O)C(O)C4O)C3O)C2O)COC(OC(=O)C23CCC(C)(C)CC2C2=CCC4C5(C)CCC(OC6OC(CO)C(OC7OC(CO)C(O)C(OC8OCC(O)C(O)C8O)C7O)C(O)C6O)C(C)(C)C5CCC4(C)C2(C)CC3O)C1O (stereo not given)
outcome [1]: inactive [at 4.96 µM]

CC1(C)CC2C(O)C3=C(CC(C)(O)C2C1)C(=O)OC3 (stereo not given)
Potency [1]: inactive

O=C(NCc1ccccc1)[C@H](Cc1ccccc1)NC(=O)[C@@H]1O[C@@H]1C(=O)NCCc1ccc(O)cc1
Potency [2]: inactive
Potency [3]: inactive
Potency [4]: inactive
Potency [1]: inactive

COC(=O)N[C@H](C(=O)N1CCC[C@@H]1c1ncc(-c2ccc(-c3ccc(-c4cnc([C@@H]5CCCN5C(=O)[C@@H](NC(=O)OC)C(C)C)[nH]4)cc3)cc2)[nH]1)C(C)C
Potency [2]: inactive
Potency [3]: inactive
Potency [4]: inactive
Potency [1]: inactive

CC1(C)S[C@H]2[C@H](NC(=O)[C@@H](N)c3ccc(O)cc3)C(=O)N2[C@@H]1C(=O)O
Potency [2]: inactive
Potency [3]: inactive
Potency [4]: inactive
Potency [5]: inactive
Potency [1]: inactive

CN[C@@H]1[C@@H](O)[C@@H](O[C@@H]2[C@@H](O)[C@H](O[C@H]3O[C@H](CN)[C@@H](O)[C@H](O)[C@@H]3O)[C@@H](N)C[C@@H]2NC(=O)[C@@H](O)CN)OC[C@]1(C)O
Potency [2]: inactive
Potency [3]: inactive
Potency [4]: inactive
Potency [5]: inactive
Potency [1]: inactive

C=C1CC23CC1CCC2C12OC(=O)C(C)(CCC1O)C2C3C(=O)O (stereo not given)
Potency [1]: inactive

COc1cc([C@H]2Oc3cc([C@H]4Oc5cc(O)cc(O)c5C(=O)[C@H]4O)ccc3O[C@H]2CO)ccc1O
Potency [2]: inactive
Potency [3]: inactive
Potency [4]: inactive
Potency [5]: inactive
Potency [1]: inactive
